# Assay outcomes from PubChem.
# Only some compounds are listed: those with a hit (about 2.8% of all), similar ones and a draw of the others.
# FXN GAA850 act = activators of GAA850 frataxin (FXN) promoter; HEK293 lucGAA850 FXN promoter luciferase reporter, 24 h; percent of 10 µM SAHA response; activation, % at 6 µM; actives 0.56% (n = 360,000); AID 540364;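 active = activation above the average of all compounds screened plus 3 SD, cutoff fixed separately per campaign, cut at about 7.5% in these data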
# Wnt bcat act = activators of Wnt/beta-catenin signaling | activation, % at 9.35 µM | Wnt/beta-catenin reporter cell assay, activator, plate reader | actives 1.2% (n = 300,000); in the data active = activation above about 30%, passing the limit was not always enough; inconclusive = no clear call, values can overlap the other calls
# MITF TRPM1 HTS = activators of MITF-driven TRPM1 promoter activity in SK-MEL-5 cells; SK-MEL-5 TRPM1-promoter luciferase, 24 h; % of positive control, neutral wells = 0; activation, % at 12.5 µM; actives 0.75% (n = 300,000); AID 588334;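 active = mean activation of at least 80% with every replicate also reaching 80%; inconclusive = mean reaches 80% but some replicate falls short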
# esBAF inh = SWI/SNF esBAF complex inhibition; AID 602393; reporter increase, % at 12.5 µM; mouse ES cells, Bmi1-luciferase knock-in reporter, 24 h; 100% = twice the neutral-well signal; actives 2% (n = 350,000); in the data active = activation above about 40%; inconclusive = no clear call, values can overlap the other calls;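 note: a rise in the Bmi1 reporter signal indicates esBAF inhibition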
# GAA30 FXN cntr = activates GAA30 frataxin promoter, counter-screen for GAA850 activators; activation, % at 6 µM; HEK293 lucGAA30 FXN promoter luciferase, 24 h; DMSO = 0%, 5 µM ipriflavone = 100%; shares compounds with FXN GAA850 act; actives 66% (n = 1,900);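 active = mean activation above the mean of solvent-only control wells plus 3 SD, cut at about 22% in these data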;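 note: counterscreen of GAA850 promoter hits where activity marks nonselective or luminescence artifacts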
# GAA850 confirm = confirmation of GAA850 frataxin (FXN) promoter activators. HEK293 lucGAA850 FXN promoter luciferase reporter, 24 h; 100% = activation by SAHA. activation, % at 6 µM. shares compounds with FXN GAA850 act. actives 86% (n = 1,900);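 active = mean activation above a set limit taken from the primary screen, cut at about 8% in these data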
# Hits are given with their value; i = inactive; ? = inconclusive; nt = no result given.
SMILES,FXN GAA850 act,Wnt bcat act,MITF TRPM1 HTS,esBAF inh,GAA30 FXN cntr,GAA850 confirm
Nc1c(C(=O)Nc2ccccc2)nnn1-c1ccc2c(c1)OCCO2,i,i,i,i,nt,nt
CN=c1scc(-c2ccco2)n1/N=C/c1ccc(O)c(O)c1,16,i,i,nt,44,23
Cc1cc(C)cc(NC(=S)Nc2cccc3cnccc23)c1,i,i,i,nt,nt,nt
O=C(c1cnc(Cc2c[nH]c3ccccc23)c(I)c1)N1CCOCC1,i,i,nt,i,nt,nt
O=[N+]([O-])c1cc(/C=N\O)ccc1Oc1ccc(F)cc1,9.4,nt,i,nt,51,25
C[C@H](CO)N1C[C@H](C)[C@@H](CN(C)Cc2ccccc2)Oc2ccc(NC(=O)Cc3cn(C)c4ccccc34)cc2CC1=O,nt,nt,nt,i,nt,nt
CC(C)(C)c1ccc(/C=N/N2CCN(c3ccccn3)CC2)cc1,i,i,nt,nt,nt,nt
COc1ccccc1N1CCN(c2cc(=O)n(-c3ccc(Br)cc3)c(=O)[nH]2)CC1,11,i,i,i,i,12
CCOC(=O)c1c(NC(=O)Nc2ccccc2)sc(C)c1C,i,nt,i,nt,nt,nt
Cc1cccc(-n2cc(-c3ccccc3)c3c(=O)[nH]cnc32)c1,8.9,i,i,nt,23,11
CCc1cccc2c(C(=O)CN3C(=O)NC4(CCCCC4)C3=O)c[nH]c12,i,i,i,i,nt,nt
CCC(=O)N1[C@@H]2Cn3c(ccc(-c4ccncc4)c3=O)[C@H]1[C@@H](C(=O)N1CCc3ccccc3C1)[C@@H]2CO,nt,nt,nt,i,nt,nt
CNc1oc(/C=C/c2ccccc2)nc1C#N,8.3,nt,i,nt,133,40
N#C/C(=N\Nc1ccc(Cl)cc1)C(=N)N1CCCCCC1,12,i,i,nt,130,49
CC1(C)CC(=O)c2sc(NC(=O)c3cccs3)nc2C1,i,nt,i,nt,nt,nt
N#CCSc1ccc2nc(-c3ccccc3)cn2n1,7.7,i,i,51,119,31
COCC(=O)N1C[C@@H](C)[C@H](OC)CN(C)C(=O)c2cc(NC(=O)c3cnccn3)ccc2OC[C@@H]1C,nt,nt,nt,i,nt,nt
O=C(C[C@@H]1C[C@@H]2c3cc(NC(=O)Nc4ccc(F)cc4)ccc3O[C@@H]2[C@@H](CO)O1)NC1CCCCC1,nt,nt,nt,i,nt,nt
COc1cc(C(=O)Nc2nc3ccccc3[nH]2)ccc1OC(F)F,9.6,i,i,nt,86,36
CCN(CC)C(=O)CSc1nc2ccc(NC(=O)CSc3nnc(N)s3)cc2s1,i,nt,i,i,nt,nt
COc1cc2c(cc1OC)/C(=C/C(=O)c1ccccc1)NCC2,8.5,i,i,i,29.0,15.5
CCNC(=O)c1ccc(CSc2ccc(Cl)cc2)cc1,i,i,i,i,nt,nt
COc1ccc(-c2cnn3c4c(c(C)nc23)CCN4C(C)C)cc1OC,9.8,nt,nt,nt,79.6,36.3
CC(O)CNc1ncnc2cc(-c3ccc(F)cc3)sc12 (configuration not stated),10,i,?,54,75,30
Cc1ccc(N2C(=O)N3[C@H](c4ccc(F)cc4)[C@@H]4C(=O)N(C5CCCCC5)C(=O)[C@@H]4[C@]3(C)C2=O)cc1,13,nt,i,i,i,i
SMILES,FXN GAA850 act,Wnt bcat act,MITF TRPM1 HTS,esBAF inh,GAA30 FXN cntr,GAA850 confirm
Nc1ccc(-c2nc3ccccc3[nH]2)cc1,i,?,i,i,nt,nt
Cc1cc(C)c(C#N)c(SCc2nnc(-c3ccccc3[N+](=O)[O-])o2)n1,8.9,75,i,i,108,41
O=C(Nc1ccc(-c2nc3ccc(NC(=O)c4cccs4)cc3[nH]2)cc1)c1cccs1,15,nt,i,nt,i,32
O=C(Nc1ccc(S(=O)(=O)N2CCCC2)cc1)c1cccc(OC(F)F)c1,i,i,i,i,nt,nt
CC(=O)c1cnc2cc(-c3ccc(C)cc3)nn2c1C,11,nt,?,i,128,42
CCOC(=O)c1c(CSC(=N)N)n(-c2ccccc2)c2cc(Br)c(OC(C)=O)cc12,10,i,?,i,i,33
Cc1cc(NC(=O)CSc2nc(C(C)C)nc3sc(C)c(C)c23)no1,7.9,i,i,i,i,13
C[C@H](CO)N1C[C@H](C)[C@H](CN(C)Cc2ccc(C(F)(F)F)cc2)Oc2ccc(NC(=O)C3CCCCC3)cc2CC1=O,nt,nt,nt,i,nt,nt
